The nature of assay [1]: viability loss with induced miR-34 in A549 – imaging, A549 dox-inducible miR-34, nuclei and caspase counts, primary screen (AID 1347080;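 active = compounds whose cell count with miR-34 switched on is under 0.7 times the count with it off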). The conditions noted are these: A549 miR-34 inducible, Hoechst nuclei count, 48 h.
A short description of assay [2]: MELAS cybrid and Rieske KO viability enhancers – cell-based, MELAS cybrids, Rieske KO mouse fibroblasts, CellTiter-Glo, primary screen (AID 1508586;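 active = mean z-score across replicates of 1.96 or higher in either the MELAS or the Rieske mutant cell line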;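 also: z relative to plate mean and SD of compound and empty wells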). The conditions noted are these: low glucose.
Assay [3] can be described thus: drug combination growth inhibition, ovarian cancer – cell-based, oncology-focused library, rucaparib conditional, profiling panel (AID 1508598). The settings on record: patient-derived ovarian cancer cells, CellTiter-Glo viability, 144 h, stronger effect = lower value.
Setting [4] is: stronger effect = lower value, cell number ratio, induced over uninduced.
Setting [5] is: measured here: relative caspase fold change +Dox/-Dox.
Where [6] appears, read: measured here: total cells with miR-34 induction, stronger effect = lower value.
[7] abbreviates: measured here: total cells without miR-34 induction.
The mark [8] stands for this setting: MELAS cybrid survival, CellTiter-Glo 48 h, stronger effect = higher value.
The mark [9] stands for this setting: Rieske KO mouse fibroblast survival, CellTiter-Glo 72 h.
Where [10] appears, read: at 0.000305 µM, OCI-C5x cells, with rucaparib 10 µM, 100% = cells with rucaparib alone.
The mark [11] stands for this setting: at 0.000305 µM, OCI-C5x cells, without rucaparib.
Where [12] appears, read: at 0.000305 µM, OCI-P5x cells, with rucaparib 20 µM, 100% = cells with rucaparib alone.
[13] abbreviates: at 0.000305 µM, OCI-P5x cells, without rucaparib.
[14] abbreviates: at 0.00122 µM, OCI-C5x cells, with rucaparib 10 µM, 100% = cells with rucaparib alone.
[15] abbreviates: at 0.00122 µM, OCI-C5x cells, without rucaparib.
[16] abbreviates: at 0.00122 µM, OCI-P5x cells, with rucaparib 20 µM, 100% = cells with rucaparib alone.
Where [17] appears, read: at 0.00122 µM, OCI-P5x cells, without rucaparib.
Where [18] appears, read: at 0.00488 µM, OCI-C5x cells, with rucaparib 10 µM, 100% = cells with rucaparib alone.
[19] abbreviates: at 0.00488 µM, OCI-C5x cells, without rucaparib.
[20] abbreviates: at 0.00488 µM, OCI-P5x cells, with rucaparib 20 µM, 100% = cells with rucaparib alone.
Setting [21] is: at 0.00488 µM, OCI-P5x cells, without rucaparib.
Where [22] appears, read: at 0.0195 µM, OCI-C5x cells, with rucaparib 10 µM, 100% = cells with rucaparib alone.
[23] abbreviates: at 0.0195 µM, OCI-C5x cells, without rucaparib.
Where [24] appears, read: at 0.0195 µM, OCI-P5x cells, with rucaparib 20 µM, 100% = cells with rucaparib alone.
Where [25] appears, read: at 0.0195 µM, OCI-P5x cells, without rucaparib.
Where [26] appears, read: at 0.0781 µM, OCI-C5x cells, with rucaparib 10 µM, 100% = cells with rucaparib alone.
Where [27] appears, read: at 0.0781 µM, OCI-C5x cells, without rucaparib.
The mark [28] stands for this setting: at 0.0781 µM, OCI-P5x cells, with rucaparib 20 µM, 100% = cells with rucaparib alone.
[29] abbreviates: at 0.0781 µM, OCI-P5x cells, without rucaparib.
Where [30] appears, read: at 0.313 µM, OCI-C5x cells, with rucaparib 10 µM, 100% = cells with rucaparib alone.
Setting [31] is: at 0.313 µM, OCI-C5x cells, without rucaparib.
Setting [32] is: at 0.313 µM, OCI-P5x cells, with rucaparib 20 µM, 100% = cells with rucaparib alone.
Where [33] appears, read: at 0.313 µM, OCI-P5x cells, without rucaparib.
The mark [34] stands for this setting: at 1.25 µM, OCI-C5x cells, with rucaparib 10 µM, 100% = cells with rucaparib alone.
The mark [35] stands for this setting: at 1.25 µM, OCI-C5x cells, without rucaparib.
Where [36] appears, read: at 1.25 µM, OCI-P5x cells, with rucaparib 20 µM, 100% = cells with rucaparib alone.
Where [37] appears, read: at 1.25 µM, OCI-P5x cells, without rucaparib.
Setting [38] is: at 5 µM, OCI-C5x cells, with rucaparib 10 µM, 100% = cells with rucaparib alone.
Setting [39] is: at 5 µM, OCI-C5x cells, without rucaparib.
Where [40] appears, read: at 5 µM, OCI-P5x cells, with rucaparib 20 µM, 100% = cells with rucaparib alone.
[41] abbreviates: at 5 µM, OCI-P5x cells, without rucaparib.

The source made the active and inactive calls.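 The calls were made as follows, unless noted: active = normalized viability below 100% at a tested concentration; inactive = the rest.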

Regarding `CCOc1cc2ncc(C#N)c(Nc3ccc(F)c(Cl)c3)c2cc1NC(=O)C=CCN(C)C`, the fold change in assay [1] (setting [4]) was 0.915 (inactive); in assay [1] (setting [5]), 1.02. For the same compound, the cell count in assay [1] (setting [6]) came out at 681; in assay [1] (setting [7]), 744. For the same compound, the z-score in assay [2] (setting [8]) is 1.18 (inactive); in assay [2] (setting [9]), 0.656.
On to `C=C1CCC(O)CC1=CC=C1CCC[C@]2(C)C(C(C)C=CC(C)C(C)C)CC[C@@H]12` (stereo partly drawn), for which the fold change in assay [1] (setting [4]) was 0.949 (inactive); in assay [1] (setting [5]), 0.581. The values for the cell count in assay [1] (setting [6]) and in assay [1] (setting [7]) were 7890 and 8320, respectively. In addition, the z-score is -0.149 (inactive) in assay [2] (setting [8]) and -0.174 in assay [2] (setting [9]).
Consider `CC(=O)O[C@@]1(C(C)=O)CC[C@H]2[C@@H]3C=C(C)C4=CC(=O)CC[C@]4(C)[C@@H]3CC[C@@]21C`, for which the fold change in assay [1] (setting [4]) is 0.871 (inactive); in assay [1] (setting [5]), 0.828. Further, the cell count in assay [1] (setting [6]) stood at 6160; in assay [1] (setting [7]), 7070. Also, the figures for the z-score in assay [2] (setting [8]) and in assay [2] (setting [9]) were -0.515 (inactive) and 0.339, respectively. Besides, the viability was 94.9% (active) in assay [3] (setting [10]); 104% (inactive) in assay [3] (setting [11]); 96.4% (active) in assay [3] (setting [12]); 104% (inactive) in assay [3] (setting [13]); 107% (inactive) in assay [3] (setting [14]); 97.6% (active) in assay [3] (setting [15]). The viability is 99.8% (active) in assay [3] (setting [16]); 100% (inactive) in assay [3] (setting [17]); 102% (inactive) in assay [3] (setting [18]); 101% (inactive) in assay [3] (setting [19]); 99.9% (active) in assay [3] (setting [20]); 96.3% (active) in assay [3] (setting [21]). Besides, the viability in assay [3] (setting [22]) is 100% (inactive); in assay [3] (setting [23]), 99.3% (active); in assay [3] (setting [24]), 96.9% (active); in assay [3] (setting [25]), 93.1% (active); in assay [3] (setting [26]), 98.1% (active); in assay [3] (setting [27]), 94.7% (active). Further, the viability in assay [3] (setting [28]) is 100% (inactive); in assay [3] (setting [29]) it was 100% (inactive); in assay [3] (setting [30]), 116% (inactive); in assay [3] (setting [31]) it was 90.3% (active); in assay [3] (setting [32]), 92.2% (active); in assay [3] (setting [33]), 89.7% (active). For the same compound, the viability in assay [3] (setting [34]) was 116% (inactive); in assay [3] (setting [35]), 92.1% (active); in assay [3] (setting [36]) it was 89.9% (active); in assay [3] (setting [37]) it was 82.2% (active); in assay [3] (setting [38]) it was 111% (inactive); in assay [3] (setting [39]), 93.9% (active). Also, the viability in assay [3] (setting [40]) was 84.5% (active); in assay [3] (setting [41]), 82.1% (active).
With `Nc1nonc1C(=Nc1ccc(F)c(Cl)c1)NO`, the fold change is 0.862 (inactive) in assay [1] (setting [4]) and 0.685 in assay [1] (setting [5]). Besides, the cell count in assay [1] (setting [6]) came out at 8500; in assay [1] (setting [7]), 9860. Further, the z-score in assay [2] (setting [8]) is -0.315 (inactive); in assay [2] (setting [9]) it was 1.22. Besides, the viability in assay [3] (setting [10]) was 127% (inactive); in assay [3] (setting [11]) it was 108% (inactive); in assay [3] (setting [12]) it was 87% (active); in assay [3] (setting [13]), 92.2% (active); in assay [3] (setting [14]), 121% (inactive); in assay [3] (setting [15]) it was 110% (inactive). For the same compound, the viability in assay [3] (setting [16]) was 90.4% (active); in assay [3] (setting [17]), 100% (active); in assay [3] (setting [18]), 122% (inactive); in assay [3] (setting [19]), 114% (inactive); in assay [3] (setting [20]), 94% (active); in assay [3] (setting [21]), 98% (active). Besides, the viability in assay [3] (setting [22]) was 124% (inactive); in assay [3] (setting [23]) it was 101% (inactive); in assay [3] (setting [24]), 99.2% (active); in assay [3] (setting [25]) it was 95.7% (active); in assay [3] (setting [26]), 116% (inactive); in assay [3] (setting [27]), 107% (inactive). Besides, the viability was 105% (inactive) in assay [3] (setting [28]); 100% (active) in assay [3] (setting [29]); 116% (inactive) in assay [3] (setting [30]); 107% (inactive) in assay [3] (setting [31]); 99.5% (active) in assay [3] (setting [32]); 102% (inactive) in assay [3] (setting [33]). In addition, the viability in assay [3] (setting [34]) is 127% (inactive); in assay [3] (setting [35]), 115% (inactive); in assay [3] (setting [36]), 91.9% (active); in assay [3] (setting [37]), 99.5% (active); in assay [3] (setting [38]), 114% (inactive); in assay [3] (setting [39]), 120% (inactive). The viability in assay [3] (setting [40]) was 79% (active); in assay [3] (setting [41]) it was 90.1% (active).

These data come from PubChem BioAssay.
